The list is not random: actives were taken first. Their share in the collection is about 3.2%.
Mcl1 Bid PPI: Mcl-1/Bid interaction inhibition; Q07820; TR-FRET Mcl-1/Bid-Dy647 peptide binding, 1536-well; inhibition, % at 21.7 µM; 0.97% of 220,000 active; AID 1021;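 active = compounds that cut the binding signal by more than half at the single screening dose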;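 note: His-tagged Mcl-1 with europium anti-His antibody binding Bid BH3 peptide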
Target sequence (Q07820 whole entry, looked up): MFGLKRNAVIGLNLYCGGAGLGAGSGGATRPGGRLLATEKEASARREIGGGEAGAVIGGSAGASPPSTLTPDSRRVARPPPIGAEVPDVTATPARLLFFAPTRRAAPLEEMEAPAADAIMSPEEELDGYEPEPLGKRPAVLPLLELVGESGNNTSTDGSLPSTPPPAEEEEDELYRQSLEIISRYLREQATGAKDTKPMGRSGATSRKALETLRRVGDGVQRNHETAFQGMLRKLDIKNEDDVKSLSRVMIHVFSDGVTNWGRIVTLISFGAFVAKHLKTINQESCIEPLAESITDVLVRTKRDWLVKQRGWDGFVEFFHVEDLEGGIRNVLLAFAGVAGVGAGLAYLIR
Mcl-1 Bim block: inhibitors of Bim-Mcl-1 interaction, human | Bead-based flow cytometry, Bim peptide-Mcl-1 binding | 0.1% of 190,000 active | inhibition, % at 10 µM | Q07820; in the data active = inhibition above about 40%
Mcl1-Noxa inh: disrupts binding of human Mcl-1 to Noxa peptide. TR-FRET Mcl-1/Noxa peptide binding, 2 h. 1.5% of 220,000 active. AID 1022. inhibition, % at 21.7 µM. Q07820;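 active = compounds that cut the protein-peptide binding signal by more than 50% relative to plate controls in a single-dose test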;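 note: His-tagged Mcl-1 with rhodamine Noxa BH3 peptide and terbium anti-His antibody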
14-3-3 Bad inh: disrupts binding of bovine 14-3-3 zeta to phospho-Bad peptide. P63103. TR-FRET 14-3-3zeta/Dy647-pBad peptide displacement, 1 h. inhibition, % at 21.7 µM. 0.71% of 220,000 active. AID 781;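 active = inhibition above about 70%, limit read from the data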
Target sequence (P63103 whole entry, looked up): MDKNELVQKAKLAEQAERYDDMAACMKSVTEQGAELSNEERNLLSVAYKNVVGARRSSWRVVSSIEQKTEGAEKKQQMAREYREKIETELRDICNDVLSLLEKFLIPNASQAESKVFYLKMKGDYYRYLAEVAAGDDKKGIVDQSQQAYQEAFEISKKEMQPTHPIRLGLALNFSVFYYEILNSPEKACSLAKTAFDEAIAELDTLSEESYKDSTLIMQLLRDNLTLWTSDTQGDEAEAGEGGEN
p47phox inh: blocks human p47phox regulatory protein of NADPH oxidases; P14598; 0.53% of 220,000 active; p47phox/p22phox peptide binding, fluorescence polarization, 2 h; inhibition, % at 24.7 µM;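 active = inhibition above about 30%, limit read from the data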
Hits are given with their value; . = inactive; / = not tested or not shown; [ ] = another dose, or the depositor's remark.

SMILES	Mcl1 Bid PPI	Mcl-1 Bim block	Mcl1-Noxa inh	14-3-3 Bad inh	p47phox inh
COc1ccc(OCC(=O)NNC(=O)c2cccnc2)cc1	.	.	.	92	.
COc1ccc(OC)c(S(=O)(=O)NCc2ccccc2)c1	.	.	.	.	.
Nc1ccc(-c2ccc(N)c([N+](=O)[O-])c2)cc1[N+](=O)[O-]	.	.	51	.	.
CC1C(c2ccccc2)N(C)CCC12NC(=O)NC2=O (centres undefined)	88	.	.	.	.
O=C(NCC1CCCO1)c1onc(CSc2ccccc2)c1C(=O)O (centres undefined)	.	.	.	72	.
C=CCNc1cnn(-c2ccc(C)cc2)c(=O)c1Sc1ccc(C)cc1	.	.	.	.	.
C(#CCN1CCOCC1)COC(c1ccccc1)c1ccccc1	.	.	.	72.2	.
CCn1cc(C=C2C(=O)c3ccccc3C2=O)c2ccccc21	.	.	.	.	75
O=C(CSc1nnc(SCc2ccccc2Cl)s1)N/N=C/c1c[nH]c2ccccc12	.	.	.	.	.
Cc1ccc(C)c(NC(=O)CSc2nnc3n2CCCCC3)c1	.	.	.	.	.
N#CC(C#N)=Cc1cccn1-c1ccc(S(N)(=O)=O)cc1	.	.	.	.	.
O=C(Cn1cnc2ccccc21)N/N=C/C(Br)=C/c1ccccc1	.	.	.	.	.
Cc1ccc(-c2nnc(N3CCCCC3)c3ccccc23)cc1	.	/	.	.	.
Nn1c(SCc2ccccc2F)nnc1-c1cccnc1	.	/	.	.	.
O=C(Cc1nc2ccccc2[nH]1)c1ccc(Br)cc1	.	.	.	.	.
COc1cccc(CN2CCSCC2)c1	62	.	.	.	.
O=C(c1cc(-c2ccncc2)nc2ccc(Cl)cc12)N1CCN(Cc2ccc3c(c2)OCO3)CC1	.	.	.	.	48
Cc1ccc(SC2=C(Sc3ccc(C)cc3)C(=O)c3ccccc3C2=O)cc1	.	/	69	.	.
CN(Cc1c(O)ccc2c1oc(=O)c1ccccc12)C1CCCCC1	65	.	.	87	.
Cc1nc(NC(=O)c2ccc(Cl)cc2)sc1-c1csc(Nc2cccc(F)c2)n1	.	.	51	73	158
Oc1ccccc1CNc1ccc(OC(F)(F)F)cc1	.	.	57	.	.
COc1ccc(NC(=O)CNc2ccc(C#N)cc2)cc1	.	.	.	.	.
COc1cc2c(cc1OC)CN(C(=S)NC(=O)c1ccccc1)CC2	.	.	.	.	31
Nc1cccc2c1C(=O)N(C(=O)c1ccco1)C2=O	.	/	.	.	.
COc1cc(/C=N/n2c(-c3n[nH]c4c3CCC4)n[nH]c2=S)ccc1O	.	/	.	.	.
SMILES	Mcl1 Bid PPI	Mcl-1 Bim block	Mcl1-Noxa inh	14-3-3 Bad inh	p47phox inh
Cc1ccc(NC(C)C(=O)N/N=C/c2c[nH]c3ccccc23)cc1 (centres undefined)	.	.	54	.	.
CC(C)c1ccc(C(=O)NN2C(=O)C3CCCCC3C2=O)cc1 (centres undefined)	.	.	.	.	.
CCOC(=O)c1cccc(N2C(=O)c3ccccc3S2(=O)=O)c1	.	.	.	.	81
CCCN(CCO)Cc1ccc(Br)cc1	.	.	.	84	.
CC1CCCC(NC(=O)COC(=O)[C@@H](NC(=O)c2ccco2)C(C)C)C1C (some centres undefined)	.	.	.	.	/
c1ccc2cc3[nH]c(CN4CCOCC4)nc3cc2c1	.	.	.	.	.
c1ccc(-c2nnc(OCCN3CCOCC3)c3ccccc23)cc1	.	79	.	.	.
Cc1ccc(F)c(NC(=O)/C(C#N)=C(\O)c2ccc(C(C)(C)C)cc2)c1	.	.	.	.	.
CN1CCN(c2ccccc2NC(=O)c2ccc(-c3ccc(Cl)cc3Cl)o2)CC1	.	.	65	.	.
O=C(CNCC1CCCO1)Nc1ccc(N2CCCCCC2)cc1 (centres undefined)	.	.	.	/	.
CSc1ccccc1NC(=O)CN(C)Cc1cccc(Cl)c1	.	.	.	72	.
C#CCOCCOCCOCCNc1nc(N2CCN(C(=O)[C@H](Cc3cc4ccccc4[nH]3)n3cc([C@@H](N)C(C)CC)nn3)CC2)nc(N2CCN(C(=O)[C@H](CCCCN)n3cc([C@@H](N)CC(C)C)nn3)CC2)n1 (some centres undefined)	78	.	.	.	/
O=C(O)[C@@H]1[C@@H]2C[C@@H]2CN1c1ncccc1[N+](=O)[O-]	.	.	.	.	.
CCCCc1c(C)nc2c(OC)cccc2c1SCCC(=O)O	.	.	52	.	34
CN(C)c1cccc(C(=O)Nc2ccc(N3CCOCC3)cc2)c1	.	.	.	.	.
CCOC(=O)c1ccc2nc(C(F)(F)F)[nH]c(=O)c2c1	.	.	.	77	.
COc1cc(CN2CCC(C(=O)NC3CCCC3)CC2)cc(Br)c1O	50.7	.	.	.	.
O=S(=O)(c1ccc(Cl)cc1)c1nc(-c2ccco2)oc1N1CCOCC1	.	/	.	76.1	.
CC(=O)O[C@@H]1[C@@]2(C)O[C@H]2CC[C@]23O[C@H]2[C@H](OC3=O)C2=C(C)C(=O)O[C@@]21O	.	.	.	.	.
O=c1c(O)cccc2cc(O)c(O)c(O)c12	92.3	/	103.5	94.0	.
CCCc1nc2c(C)ccc(C)c2c(N)c1CC	58	.	.	.	.
CCN(CC)c1ccc2cc(-c3nc4ccccc4n3C)c(=O)oc2c1	.	.	.	.	.
Cc1cccc(Cn2c(N3CCc4ccccc4C3)nc3c2c(=O)[nH]c(=O)n3C)c1	.	.	62.8	.	.
O=C1S/C(=C\C=C\c2ccco2)C(=O)N1c1ccccc1	.	.	.	.	.
CCCCCCN(C(=O)CCCCCN1C(=O)NC(c2ccc(-c3ccccc3)cc2)C(C(=O)OCc2ccccc2)=C1C)C(C(=O)NCCCC)c1ccc(O)c(C(=O)OC)c1 (centres undefined)	.	/	.	.	.
SMILES	Mcl1 Bid PPI	Mcl-1 Bim block	Mcl1-Noxa inh	14-3-3 Bad inh	p47phox inh
Cc1noc(C)c1C(=O)NCc1ccccc1F	.	.	.	.	.
COc1ccc(-c2csc(Nc3ccc(S(N)(=O)=O)cc3)n2)cc1OC	.	.	51	.	.
COC(=O)c1ccc(=O)c2nc3/c(=C/O)c(O)cc(=O)c3[nH]c12	75	/	98	73	.
O=C(Nc1ccc2sccc2c1)c1ccc(Cl)s1	82	.	.	.	.
CC(NC(=O)c1ccc2c(c1)OCO2)C(c1cccs1)N1CCN(c2ccccc2)CC1 (centres undefined)	.	/	.	.	.
CCOC(=O)C1CCCN(Cc2cccs2)C1 (centres undefined)	55	.	.	71	.
Oc1cc(O)c2c(c1)O[C@H](c1ccc(O)c(O)c1)[C@@H](O)C2	.	/	.	.	.
O=C(NNC(=S)Nc1ccccc1C(F)(F)F)C1CC1	.	/	.	.	.
CCOC(=O)C1CCCN(Cc2ccccc2OCC)C1 (centres undefined)	98	.	.	.	.
O=[N+]([O-])c1ccc(-c2nc(NCc3ccccc3)c3ccccc3n2)cc1	.	.	56	.	.
C#CCOCCOCCOCCNc1nc(N2CCN(C(=O)C(CCC(=O)O)n3cc(C(N)CC(C)C)nn3)CC2)nc(N2CCN(C(=O)C(Cc3cc4ccccc4[nH]3)n3cc(C(N)Cc4ccc(O)cc4)nn3)CC2)n1 (centres undefined)	.	.	.	.	.

Screening data (PubChem)
